Out of some 300,000 compounds screened, about 1,200 (0.4%) were called active. The full list was thinned out, with actives kept by preference. Values without a mark were called inactive. Rule as the data show it: active = activity change below about -75% (passing the limit was not always enough); inconclusive = no clear call, values can overlap the other calls.
Test: modulation of AI-2 quorum-sensing luminescence – JMH597 strain, luminescence/OD600 ratio, primary screen (AID 2094);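 also: luminescence divided by OD600 gain over 9 h not by final OD600 alone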
Details: Vibrio harveyi JMH597 AI-2 luminescence/OD600 ratio, 9 h; at 7.5 µM; hits give low values; 0 = neutral-control median; strain lacks LuxN and CqsS sensors

| SMILES | activity change |
| --- | --- |
| O=C(CCC(=O)c1cccs1)Nc1nc2ccccc2s1 | -87.3% (active) |
| CCN(CC)CCn1c2c(c(SCC(=O)Nc3ccc(C(C)C)cc3)nc1=O)CCC2 | 5.82% |
| COc1cc(NC(=O)c2ccccc2NS(=O)(=O)c2ccc(Cl)s2)cc(OC)c1 | 26.9% |
| CSc1nsc(NC(=O)Nc2ccccc2)n1 | 37.1% |
| COC(=O)C1CCN(C(=O)c2ccc3oc(Cc4ccc(Cl)cc4)nc3c2)CC1 | -86% (active) |
| O=C(O)c1ccc(N/N=C/c2cn(-c3ccccc3)nc2-c2cccs2)cc1 | -83.5% (active) |
| CCOc1ccc(/C=N/OCC(=O)NCc2cccs2)cc1 | 5.49% |
| O=S1(=O)N=C(N(CCO)/N=C/c2ccccc2F)c2ccccc21 | 15.9% |
| CCc1nnc(NS(=O)(=O)c2ccc(NC(=O)c3cccc(OC(F)(F)C(F)F)c3)cc2)s1 | 24.2% |
| O=S(=O)(Nc1cccc(Oc2ccc(Cl)cc2)n1)c1ccc(F)cc1 | -97.1% (active) |
| O=c1[nH]c(NCCO)nnc1Cc1ccc(Cl)cc1 | -1.67% |
| COc1ccc(/C=C(\C#N)C(=O)OCC(=O)N(C)C2CCS(=O)(=O)C2)cc1 (stereo unspecified) | 22.6% |
| O=C(NC(=S)Nc1ccccc1C(=O)O)c1ccc(-c2ccc(Br)cc2)o1 | 9.83% |
| CN(C)S(=O)(=O)c1ccc(N/C=C(\[N+](=O)[O-])S(=O)(=O)c2ccccc2)cc1 | 28.7% |
| CC(C)c1ccc(/C=C/C(=O)NNC(=O)c2cccnc2)cc1 | 5.1% |
| O=C1COc2ccc(S(=O)(=O)Nc3ccc(OC(F)(F)F)cc3)cc2N1 | -94.2% (active) |
| COc1ccc(OCCC(=O)c2ccc(OC)cc2)cc1 | 30.2% |
| CCOc1ccc(-n2c(SCC(=O)Nc3ccc(OC)cc3)nc3sc4c(c3c2=O)CCN(C)C4)cc1 | 20.9% |
| Cc1ccccc1C(=O)NC(=S)Nc1ccc(N2CCN(C(=O)c3ccccc3)CC2)cc1 | 13.3% |
| O=C(c1cc(-c2ccc(O)cc2)on1)N1CCOCC1 | 2.48% |
| Cc1ccc(NS(=O)(=O)c2ccc3c(c2)NC(=O)CO3)cc1 | -85.9% (active) |
| CCCNC(=O)c1ccc(N2CCC3(CC2)CC(c2cccc(Br)c2)=NO3)c(NC(=O)c2ccco2)c1 | 20.3% |
| O=C(/C=C/c1ccc2c(c1)OCO2)NCc1ccc(F)cc1 | -82.8% (active) |
| COc1cccc(NC(=O)NCCN2CCCCC2)c1 | 8.92% |

| SMILES | activity change |
| --- | --- |
| CCCCCCNCCn1cnc2c(N)ncnc21 | 19.1% |
| CCN(CC)c1ccc(S(=O)(=O)N2CCCCC2)cc1NC(=O)C1=COCCO1 | 0.314% |
| Cc1ccc(-c2cc(C(=O)N3CCc4ccccc4C3)no2)cc1 | 4.44% |
| Cc1cc(C)nc(S/C=C/C(=O)c2ccccc2)n1 | 4.08% |
| CCc1ccc(-c2cc(C)no2)cc1S(=O)(=O)NCCc1ccc(S(N)(=O)=O)cc1 | 9.18% |
| CCN(CC)C(=O)CN(c1cccc(OC)c1)S(=O)(=O)c1ccc(C)cc1 | 9.13% |
| COc1ccc(/C(N)=N/OC(=O)CCCc2ccccc2)cc1 | 749% |
| COc1cccc(NC(=O)c2ccc(S(=O)(=O)N(C)C)cc2)c1 | 14.9% |
| O=C(OCc1cn(-c2ccc(Cl)c(Cl)c2)nn1)c1ccccc1Cl | -28.4% |
| NC(=O)CN1CCCC1c1ccc2c(c1)OCCO2 (stereo unspecified) | 22.1% |
| COc1cc(C(=S)NCc2ccccc2)cc(Br)c1O | -79.9% (active) |
| O=S(=O)(c1ccc(Cl)cc1)N1CCCN(c2ccc(C(F)(F)F)cn2)CC1 | 6.59% |
| CCc1ccc(S(=O)(=O)N/N=C\c2ccc([N+](=O)[O-])o2)cc1 | 28.2% |
| COc1ccc(CCC(=O)c2ccc(OC)cc2)cc1 | -82.8% (active) |
| O=C(N/N=C/c1ccc([N+](=O)[O-])o1)c1cn(-c2ccccc2)nc1-c1ccc(F)cc1 | 7.69% |
| Cc1ccccc1C(=O)N1CCN(c2ccc(NC(=O)c3cccs3)cc2)CC1 | 11.9% |
| CCCc1ccc(OCCNC(=O)c2ccccc2Br)cc1 | 28.5% |
| N/C(=N\OC(=O)CCc1ccccc1)c1cccnc1 | -85.7% (active) |
| Cc1c(CC(=O)N2CCN(C(=O)C3COc4ccccc4O3)CC2)c(=O)oc2c(O)c(O)ccc12 (stereo unspecified) | 10.9% |
| CCc1ccccc1NC(=O)CCOc1ccccc1 | 24.5% |
| O=C(NC(=O)N1CCSCC1)c1c(Cl)cccc1Cl | 19.3% |
| O=C(/C=C/c1ccco1)Nc1cccc(-c2nc3ccccc3[nH]2)c1 | 4.93% |
| Cc1cc(C)n(CCNCc2c(C(=O)N3C[C@@H](C)O[C@@H](C)C3)nc3ccc(Cl)cn23)n1 | 11% |
| N/C(=N\OC(=O)Cc1ccccc1[N+](=O)[O-])c1ccc(Br)cc1 | -5% |

| SMILES | activity change |
| --- | --- |
| O=C(NC1CCN(C(=S)Nc2ccc(Cl)cc2)CC1)C1CCCCC1 | 16.7% |
| O=C(Nc1ccccc1Cl)Nc1cccc2cccnc12 | 24.3% |
| Cc1ccc(-c2nc3c(cnn3-c3ccccc3)c(=O)o2)cc1 | 9.58% |
| COc1ccc(CN(C)C(=O)c2cc(-c3ccc(C)cc3C)nc3ccccc23)c(OC)c1OC | 10.3% |
| Nc1c(-c2ccccc2)nnn1Cc1ccccc1 | -76.6% (active) |
| CO/N=C/CC(=O)c1ccc(OC)cc1 | 8.95% |
| CCOC(=O)c1nn(-c2cccc(C)c2)cc1C(=O)c1ccccc1 | -88.4% (active) |
| COc1ccc(N2CCN(S(=O)(=O)c3cc(Br)cnc3N)CC2)cc1 | 15.8% |
| COC(=O)CSc1snnc1-c1ccc(Cl)c(Cl)c1 | 9.65% |
| O=C1C2CCCN2C(=O)N1CCCCN1CCN(c2cccc(C(F)(F)F)c2)CC1 (stereo unspecified) | 12.2% |
| COc1ccc(Oc2c(Cl)cnn(-c3ccccc3)c2=O)cc1 | 8.72% |
| CC(C)(C)c1ccc(CN2C(=O)c3ccccc3S2(=O)=O)cc1 | 21.7% |
| CCN(CC(=O)NCc1cccs1)C(=O)c1cccc(S(=O)(=O)Nc2ccccc2OC)c1 | 5.29% |
| CSCCC(NC(=O)COc1ccccc1)C(=O)OCC(=O)c1cc2ccccc2o1 (stereo unspecified) | 8.03% |
| C=CS(=O)c1sc(Cl)c(N2CCOCC2)c1[N+](=O)[O-] (stereo unspecified) | -83.3% (active) |
| CCOc1ccc(/C=N/NC(N)=S)cc1 | -94.8% (active) |
| COc1cc(C=O)c(Br)cc1OCC(=O)NCc1ccccc1 | 15.5% |
| O=C(c1cc(-c2cccc(O)c2)on1)N1CCc2ccccc2C1 | -84.1% (active) |
| NC(=O)c1ccc(NC(=O)COC(=O)c2ccc([N+](=O)[O-])cc2)cc1 | 17.8% |
| CC(=O)N(CC(O)CO)c1c(I)c(C(=O)NCC(O)CO)c(I)c(C(=O)NCC(O)CO)c1I (stereo unspecified) | 14.8% |
| O=C(O)c1ccc(S(=O)(=O)N2CCC(Cc3ccccc3)CC2)cc1 | 38.4% |
| CCN(CC)c1ccc(NC(=O)c2ccc(=O)[nH]c2)cc1S(=O)(=O)Nc1ccc(OC)cc1 | 18.7% |
| Cc1csc(OCC(=O)Nc2ccc(C)c(C)c2)n1 | 15.5% |
| COC(=O)c1ccc(CSc2nncn2C)cc1 | 9.24% |

| SMILES | activity change |
| --- | --- |
| Cc1ccc(C(=O)NNC(=O)c2ccncc2)cc1S(=O)(=O)N1CCCCC1 | 18% |
| Nc1c(C(=O)Nc2ccc3c(c2)OCCO3)nnn1Cc1ccccc1 | 9.93% |
| CC(C)(C)c1ccc(OC2=CS(=O)(=O)c3ccccc32)cc1 | -84.2% (active) |
| Cc1ccsc1C(=O)OCC(=O)c1cc(C)n(CC2CCCO2)c1C (stereo unspecified) | 22.3% |
| Cc1ccc(-c2noc(CN3CCN(Cc4ccccc4)CC3)n2)cc1 | -10.7% |
| CCOC(=O)c1cc(C(C)C)sc1NC(=O)COC(=O)c1nccnc1N | 29.5% |
| O=C(Nc1ccc(Oc2ccccc2)cc1)c1ccco1 | -96.6% (active) |
| Oc1ccc(N=Nc2nccs2)c(O)c1 | -86.3% (active) |
| COc1ccc(CN2CCn3ncc(C(=O)Nc4ccc(Cl)cc4Cl)c3C2=O)cc1 | 23.8% |
| COC(=O)c1ccc(NC(=O)CSc2nnc(C3CC3)n2C)cc1 | 40.9% |
| O=C(COc1ncnc2c(Cl)cc(Cl)cc12)N1CCN(S(=O)(=O)c2ccccc2)CC1 | 8.92% |
| CCc1ccc(C(=O)CSc2nnc(C)c(=O)[nH]2)cc1 | 17.8% |
| Cc1nn(CC(=O)Nc2ccc3c(c2)nc(CN2CCCCC2)n3C)c(=O)c2ccccc12 | 18.4% |
| O=C(/C=C/Sc1ncn[nH]1)c1ccc(Cl)cc1 | -91.7% (active) |
| O=C(c1cc(COc2cccc(C(F)(F)F)c2)on1)N1CCSCC1 | -30.7% |
| O=C(COc1ncnc2ccccc12)NC(=O)NCc1ccccc1 | -86.9% (active) |
| Cc1cc(C(=O)N/N=C/c2cc([N+](=O)[O-])cc(C)c2O)n[nH]1 | -86.5% (active) |
| CCN(C(=O)COC(=O)C1CCN(S(=O)(=O)c2ccc(C)c(C)c2)CC1)C1CCS(=O)(=O)C1 (stereo unspecified) | -3.07% |
| O=S(=O)(Nc1ccccn1)c1ccc(Oc2ccccc2)cc1 | 21.1% |
| O=C(CSc1ncn[nH]1)N/N=C/c1ccc(F)cc1 | -5.64% |
| O=C(CC1NCCNC1=O)Nc1cc(Cl)cc(Cl)c1 (stereo unspecified) | 4.37% |
| CCCNC(=S)N1CCC(NC(=O)C23CC4CC(CC(C4)C2)C3)CC1 | 28.5% |
| COc1ccc(S(=O)(=O)NC(C)C(=O)Nc2cccc([N+](=O)[O-])c2)cc1 (stereo unspecified) | 16.9% |
| Cc1cccc(C(=O)OCC(=O)Nc2ccc(F)cc2)c1 | -25.5% |

— PubChem BioAssay AID2094 (Broad Institute, 2009)
